Bioassay records deposited in PubChem BioAssay by National Center for Advancing Translational Sciences (NCATS).
Most compounds without a hit are left out; they make up all but 17% or so of the library.
ClpP mod: qHTS Assay for Activators of ClpP. ATP-dependent Clp protease proteolytic subunit (Bacillus subtilis (strain 168)), P80244. purified B. subtilis ClpP, FRET peptide cleavage, 20 min. Potency, µM (doses to about 57.5 µM), inactives show top-dose activity change, negative = active. 1.9% of 340,000 active; active means well fitted falling curve with a large enough effect; inconclusive means small, poorly fitted or top-dose-only effect; inactive means no such curve, though single readings can be large or run the other way; further: the source files actives as falling curves though it sought activators and does not explain the sign; nearly all actives have a fitted effect of over 65% in size
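Purified B. subtilis ClpP, 10 microg/mL final in Tris/HCl pH8 with KCl, BSA, glycerol and Tween-20, cleaved an Abz/nitrotyrosine-quenched decapeptide. Fluorescence (ex 320, em 430) was read at 0 and 20 min at room temperature. Delta was normalized to 5.8 microM ADEP and DMSO/no-enzyme controls.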
TDP1 cell noCPT: qHTS for Inhibitors of human tyrosyl-DNA phosphodiesterase 1 (TDP1): qHTS in cells in absence of CPT. 15% of 420,000 active. Potency, µM (top dose mostly 46.2 µM), for inactives: top-dose activity change, negative = growth inhibition, actives largely listed as inhibitors. DT40 Tdp1-/- hTDP1 cells, no CPT, ATP luminescence, 48 h; further: on the % scale 0 is the no-effect control and ±100 the full control effect; nearly all actives have a fitted effect of over 55% in size
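Seeded 400 DT40-hTDP1 cells/well (vehicle DMSO, no 20 nM CPT); pinned compounds; ≥48 hr at 37 °C; CellTiter-Glo luminescence as viability measure.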
DT40 TDP1 CPT: growth inhibition of DT40 Tdp1-/-;hTDP1 cells with camptothecin (screen for TDP1 inhibitors); 12% of 420,000 active; chicken DT40 Tdp1-/-;hTDP1 cells + 20 nM CPT, ATP luminescence, 48 h; Potency, µM (highest dose often 46.2 µM), for inactives: top-dose activity change, negative = growth inhibition, hits mostly inhibitors; further: on the % scale 0 is the no-effect control and ±100 the full control effect; nearly all actives have a fitted effect of over 55% in size
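Cell growth measured by CellTiter-Glo luminescence after a minimum 48 h, 37 C compound exposure with 20 nM CPT in Tdp1-knockout DT40 cells stably expressing hTDP1, seeded 400/well; qHTS titration format.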
TDP1 inh: inhibitors of human tyrosyl-DNA phosphodiesterase TDP1; Q9NUW8; recombinant TDP1, AlphaScreen DNA substrate cleavage; Potency, µM (top dose mostly 130 µM), for inactives: top-dose activity change, negative = inhibition, actives largely listed as inhibitors; 0.28% of 350,000 active; further: on the % scale 0 is the no-effect control and ±100 the full control effect; nearly all actives have a fitted effect of over 40% in size
Target sequence (Q9NUW8 whole entry, looked up): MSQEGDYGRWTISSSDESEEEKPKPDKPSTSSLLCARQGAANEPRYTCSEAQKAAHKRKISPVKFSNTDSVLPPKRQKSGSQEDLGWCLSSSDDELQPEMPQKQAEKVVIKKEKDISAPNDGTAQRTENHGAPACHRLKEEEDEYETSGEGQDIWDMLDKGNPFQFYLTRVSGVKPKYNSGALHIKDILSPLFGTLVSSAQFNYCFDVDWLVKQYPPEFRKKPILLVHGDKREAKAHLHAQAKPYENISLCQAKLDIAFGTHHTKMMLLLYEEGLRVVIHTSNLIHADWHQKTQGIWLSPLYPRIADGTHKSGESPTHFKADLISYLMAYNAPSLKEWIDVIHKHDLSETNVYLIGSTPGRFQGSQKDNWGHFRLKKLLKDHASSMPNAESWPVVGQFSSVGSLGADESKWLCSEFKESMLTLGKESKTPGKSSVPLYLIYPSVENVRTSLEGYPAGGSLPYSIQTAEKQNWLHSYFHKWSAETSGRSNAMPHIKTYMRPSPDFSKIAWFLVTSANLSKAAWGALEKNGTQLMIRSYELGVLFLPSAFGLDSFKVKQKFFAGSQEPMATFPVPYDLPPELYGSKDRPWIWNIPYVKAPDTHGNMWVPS
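Signal: AlphaScreen proximity between streptavidin donor and anti-FITC acceptor beads on intact substrate. Reaction: Tdp1 1 nM, substrate 15 nM final, 5 min RT after 15 min compound preincubation.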
* = called active by the depositor; ? = inconclusive; nt = no result shown; [ ] = dose if it differs, or a comment. Unless noted, the call rests on the fitted dose curve; in most records, active means well fitted curve in the direction sought with a large enough effect; inconclusive means small, poorly fitted or top-dose-only effect, or another doubt; inactive means no such curve, though single readings can be large; an effect the other way counts as inactive or inconclusive. Potency means the concentration at half of the fitted maximal effect.

SMILES | ClpP mod | TDP1 cell noCPT | DT40 TDP1 CPT | TDP1 inh
O=C(NCc1ccncc1)[C@@H]1CCCN1C(=O)[C@H]1CCCN1C(=O)c1c(F)cccc1F | -3% | -13% | -8% | nt
C=CCN1C(=O)CSC1=Nc1ccc(NC(C)=O)cc1 | -1% | -5% | 10% | 2%
O=c1[nH]c(-c2ccc(F)cc2)nc2c1sc(=S)n2-c1ccccc1 | nt | 6.5µM* | ? | -3%
Nc1c(C(=O)Nc2cccc(Cl)c2)sc2nc3c(cc12)CN(Cc1ccccc1)CC3 | -29% | 15µM* | 7.3µM* | 12%
O=C(Nc1ccc(F)c(Cl)c1)[C@@H]1O[C@H](CO)[C@H](O)[C@H](O)[C@H]1O | 0% | 0% | -9% | nt
Cc1ccc(/C=C/C(=O)Nc2cccc(S(=O)(=O)N3CCOCC3)c2)o1 | -11% | ? | 23µM* | 1%
Cc1cc2occ(CC(=O)N(C)CC(=O)Nc3ccc(F)cc3)c2cc1C | -2% | ? | 12µM* | -3%
Cc1ccc2cc3c(N)c(C(=O)N4CCOCC4)sc3nc2c1 | -1% | ? | -9% | 5%
CCC12C=C(/C=C/c3ccccc3)C(CC)(C1)C(c1ccccc1)CC2=O (stereo unspecified) | nt | nt | nt | 6%[21 µM]
CC(C)=CCC/C(C)=C/CO/N=C1/C[C@@H](O)[C@@H](O)[C@@H]2[C@@H]3C(=O)N(C4CCCCC4)C(=O)[C@H]3CC[C@@H]12 | nt | nt | nt | 8%[21 µM]
COCCNC(=O)C1(C)CCCN(C(=O)c2ccc3c(c2)CCO3)C1 (stereo unspecified) | -3% | -14% | -3% | nt
O=C1CCC(OCc2ccccc2)CCN1[C@H](CSc1ccccc1)Cc1ccccc1 (stereo partly specified) | -1% | 16µM* | ? | nt
CCOc1ccccc1NC(=S)/C(=C(\[O-])c1ccc2c(c1)OCCO2)[n+]1ccc(CC)cc1 | -11% | nt | 21µM* | 3%
CC(C)C[C@H]1CN=C(Nc2ccccc2)N1CCC1CCCCC1 | 1% | 16µM* | ? | nt
Cc1ccc(NC(=S)NC(C)CCc2ccccc2)cc1C (stereo unspecified) | ? | ? | ? | 3%
Cc1ccc(S(=O)(=O)N2CCN(c3nc(-c4cccnc4)nc4ccccc34)CC2)cc1 | -6% | 11µM* | 13µM* | -3%
CCCn1ccc2c(OCC(=O)Nc3ccc(NC(C)=O)cc3)cccc2c1=O | ? | ? | ? | 3%
Cc1cccc(NC(=O)CCS(=O)(=O)c2ccc3c(c2)n(C)c(=O)c(=O)n3C)c1C | -4% | 2% | 1% | 8%
O=C(CCS(=O)(=O)Cc1ccccc1)Nc1nc2c(s1)CCCC2 | -1% | 26µM* | ? | 3%
O=C(Nc1ccccc1)Nc1cccc2ccccc12 | nt | ? | 16µM* | -3%
COCCNc1ccc(-c2nc(-c3cccc(C)c3)no2)cc1[N+](=O)[O-] | -2% | ? | ? | 6%
CC(C)Cn1cc(C(=O)NCCCOC(C)C)c2c3ccccc3n(C)c2c1=O | 28µM* | -29% | -13% | 2%
Cc1ccc(N(C)C(=O)C2CCN(S(=O)(=O)c3c(C)noc3/C=C/c3c(C)cc(C)cc3C)CC2)cc1 | -8% | 21µM* | ? | 3%
Cc1ccccc1C(=O)N1CCC(C(=O)Nc2ccc(S(=O)(=O)N3C(C)CCCC3C)cc2)CC1 (stereo unspecified) | 1% | 10µM* | 12µM* | nt
Cc1cc2c(cc1C)N[C@]1(C[C@H]3CCCC(=O)N4CC[C@@H](C1)[C@@H]34)C(=NC1CCCCC1)N2 | 2% | -25% | -29% | nt
SMILES | ClpP mod | TDP1 cell noCPT | DT40 TDP1 CPT | TDP1 inh
O=C(N/N=C/c1ccccc1[N+](=O)[O-])c1cccs1 | nt | -14% | 8% | 4%
O=C(CNC(=O)c1cccs1)N=Nc1c(O)[nH]c2ccc([N+](=O)[O-])cc12 | 0% | -14% | -11% | -1%
O=C1CN(C(=O)c2ccc(S(=O)(=O)N3CCCC3)cc2)C(c2ccccc2)c2cc(F)ccc2N1 (stereo unspecified) | 1% | ? | ? | 3%
COC(=O)C1=CN(Cc2cccs2)C=C(C(=O)OC)C1c1ccc(OC)cc1OC | nt | ? | -4% | ?
CC(=O)c1cccc(NC(=O)C(C)OC(=O)Cc2c[nH]c3ccccc23)c1 (stereo unspecified) | 0% | 2% | -3% | nt
COC(=O)c1ccccc1-n1cc2c(c1-c1cccc(C)c1)c(=O)n(C)c(=O)n2C | -29% | 7.3µM* | 10µM* | 11%
CCC(C(=O)Nc1ccc(C(=O)OC)cc1)n1nc(-c2ccc(C)c(C)c2)ccc1=O (stereo unspecified) | -21% | ? | ? | 3%
CCOC(=O)c1sc(NC(=O)c2cccc(S(=O)(=O)N3CCc4ccccc43)c2)c(C#N)c1C | 4% | 2.9µM* | 5.8µM* | nt
O=C(NCC1CCN(Cc2cccc(Cl)c2)CC1)Nc1cc(Cl)ccc1Cl | -2% | 13µM* | 23µM* | 0%
COc1ccccc1NC(=O)CCNS(=O)(=O)c1ccc2[nH]c(=O)oc2c1 | 1% | ? | 23µM* | -6%
Cn1c2c(c3cc([N+](=O)[O-])ccc31)CCCC2 | 1% | -20% | -2% | 5%
O=C(c1ccc(Cn2c(=O)[nH]c3ccccc3c2=O)cc1)N1CCN(c2ccccc2)CC1 | -13% | 15µM* | 18µM* | 2%
CC(C)c1nc(NCCN2CCOCC2)c(C#N)c2c1COC(C)(C)C2 | -16% | ? | ? | 4%
COc1cc2cc(-c3ccc(O)cc3O)nc(C)c2cc1OC | nt | 6.5µM* | 10µM* | nt
Cc1ccc(CN(C(=O)COc2ccccc2[N+](=O)[O-])c2ccccn2)cc1 | -4% | ? | ? | 3%
O=C(NCc1ccccc1F)Nc1ccc([N+](=O)[O-])cc1 | 0% | 26µM* | ? | 0%
CN1c2ccccc2-c2nc3ccccc3n2C1c1ccncc1 (stereo unspecified) | 20µM* | ? | -21% | -1%
CCc1nnc(SCC(=O)Nc2ccc(Cl)cc2F)c2cc3occc3n12 | -3% | 15µM* | 23µM* | 3%
CCS(=O)(=O)c1ccc2oc(Nc3ccc(C(C)(C)C)cc3)nc2c1 | 0% | 15µM* | 16µM* | 0%
COc1ccccc1N(CC(=O)N1CCN(Cc2ccccc2)CC1)S(=O)(=O)c1ccccc1 | -1% | 16µM* | 23µM* | nt
O=C(Nc1ccc(N2CCCCC2)c(C(=O)O)c1)c1ccco1 | -1% | 7% | -5% | 4%
CCOc1ccc(OCC(=O)Nc2cccc(S(=O)(=O)NC3=NCCC3)c2)cc1 | nt | ? | -24% | nt
CC(C)(C)[C@H]1CCC(=O)N([C@H](CSc2ccccc2)Cc2ccccc2)CC1 | 1% | ? | 23µM* | nt
